PubChem BioAssay (NCATS)
Results filed as inconclusive are left out. Active and inactive are the calls of the source. Calls come from the whole dose curve; as a rule, active = well fitted inhibition curve with a large enough effect; inconclusive = small, poorly fitted or top-dose-only effect; inactive = flat fitted curve, though single readings scatter.

How the values were obtained:
Assay in all cases: qHTS profiling for inhibitors of Plasmodium falciparum proliferation (AID 504749); note: nearly all actives have a fitted effect of over 60% in size
Conditions in all cases: P. falciparum in erythrocytes, SYBR Green DNA, 72 h; series mostly up to 28.7 µM
3D7 = test system: 3D7
In short: (§1)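 Each compound contacts P. falciparum-infected red blood cells for 72 h at 37 C; lysis buffer (Tris, EDTA, saponin, Triton X, SYBR Green I) is added and fluorescence measured next morning; values normalized to controls.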

7G8 = test system: 7G8
In short: as §1

AS120 = test system: AS120
In short: as §1

ATS189 = test system: ATS189
In short: as §1

CP185 = test system: CP185
In short: as §1

CP191 = test system: CP191
In short: as §1

CP192 = test system: CP192
In short: as §1

CP194 = test system: CP194
In short: as §1

CP201 = test system: CP201
In short: as §1

CP237 = test system: CP237
In short: as §1

CP238 = test system: CP238
In short: as §1

CP247 = test system: CP247
In short: as §1

CP286 = test system: CP286
In short: as §1

CP305 = test system: CP305
In short: as §1

DIV30 = test system: DIV30
In short: as §1

HB3 = test system: HB3
In short: as §1

P94_40 = test system: P94_40
In short: as §1

PC49 = test system: PC49
In short: as §1

TAB109 = test system: TAB109
In short: as §1

TAB113 = test system: TAB113
In short: as §1

Measured: Potency
Potency is the fitted concentration of half-maximal effect.

O=C(CC1NCCC[C@H]1O)Cn1cnc2cc(Br)c(Cl)cc2c1=O (stereo not given in full)
active: 3D7 1 µM | 7G8 1 µM | AS120 2 µM | ATS189 4.47 µM | CP185 2.82 µM | CP191 2.82 µM | CP192 3.38 µM | CP194 4.78 µM | CP201 3.38 µM | CP237 3.55 µM | CP238 3.98 µM | CP247 2.24 µM | CP286 2 µM | CP305 3.38 µM | DIV30 3.38 µM | HB3 2 µM | P94_40 1.41 µM | PC49 1.78 µM | TAB109 0.794 µM | TAB113 2.24 µM
